Test results from PubChem BioAssay (EPA / NIEHS).
Inconclusive results are not listed. Activity calls are given as the source filed them. How the source made its calls, unless noted: active means hit-call score of the fitted dose curve at least 0.9, where 1 is the maximum; inactive means score below 0.9.

What was measured:
[1] = ATG_TAL_CIS: Attagene CIS-FACTORIAL HepG2 Assay for human TAL Basal Promoter (AID 2282966); settings: HepG2 Attagene cis-factorial TAL promoter reporter; actives raise or lower the signal;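 further: background control endpoint measuring basal TAL promoter reporter mRNA not a specific factor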
In short: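 In this cell-based multiplex, HepG2 liver cells bearing cis-promoter reporter constructs are dosed for 24 hours. Total RNA is reverse-transcribed and amplified, labelled fragments are sized by capillary electrophoresis, and signal changes are fitted bidirectionally versus DMSO.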

[2] = ATG_TGFb_CIS: Attagene CIS-FACTORIAL HepG2 Assay for human Transforming Growth Factor (TGF) (AID 2282967); settings: HepG2 Attagene CIS TGFb reporter, mRNA transcription; actives raise or lower the signal
In short: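 Liver HepG2 line, cis-factorial reporter panel, 24 h dosing. Quantitation: RT-PCR products labeled with 6-FAM, cut with HpaI, resolved by capillary electrophoresis; DMSO-referenced bidirectional analysis.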

[3] = ATG_VDRE_CIS: Attagene CIS-FACTORIAL HepG2 Assay for human Vitamin D Receptor Element (VDRE) (AID 2282968); settings: HepG2 VDRE cis-reporter transcription, actives raise or lower the signal
In short: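 RT-PCR/CE readout of reporter mRNA; HepG2, transient transfection, 24 h dosing; DMSO baseline; bidirectional analysis.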

[4] = biological target: Nuclear receptor subfamily 1 group I member 3 (Homo sapiens) (UniProt Q14994); assay: ATG_CAR_TRANS: Attagene TRANS-FACTORIAL HepG2 Assay for human Constitutive Androstane Receptor (CAR) (AID 2282969; active means hit-call score of the fitted dose curve at least 0.9, where 1 is the maximum;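 further: activators raise reporter mRNA above DMSO so AC50 marks induction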); settings: HepG2 Attagene TRANS-FACTORIAL CAR reporter
Sequence of Nuclear receptor subfamily 1 group I member 3 (Homo sapiens) (Q14994 whole entry, looked up, the tested form may be a part): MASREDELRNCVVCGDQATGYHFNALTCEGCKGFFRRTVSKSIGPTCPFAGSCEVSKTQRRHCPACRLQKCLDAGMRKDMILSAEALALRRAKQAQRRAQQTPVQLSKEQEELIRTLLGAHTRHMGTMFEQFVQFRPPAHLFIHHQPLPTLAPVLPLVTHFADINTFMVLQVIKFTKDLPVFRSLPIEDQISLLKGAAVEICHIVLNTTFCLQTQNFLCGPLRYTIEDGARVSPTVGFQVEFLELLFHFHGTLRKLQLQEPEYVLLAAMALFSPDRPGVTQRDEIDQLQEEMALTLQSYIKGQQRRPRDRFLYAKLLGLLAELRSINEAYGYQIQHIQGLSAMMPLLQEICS
In short: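 HepG2 cells transiently transfected with multiplexed GAL4-UAS reporter units expressing chimeric NR-Gal4 proteins; compound exposure 24 h. Reporter mRNA measured by RT-PCR, 6-FAM labelling, HpaI digestion and capillary electrophoresis; gain-of-signal fitted against DMSO baseline.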

[5] = biological target: Steroid hormone receptor ERR1 (Homo sapiens) (UniProt P11474); assay: ATG_ERRa_TRANS: Attagene TRANS-FACTORIAL HepG2 Assay for human Estrogen-Related Receptor alpha (ERRa) (AID 2282971; active means hit-call score of the fitted dose curve at least 0.9, where 1 is the maximum); settings: HepG2 Attagene TRANS reporter, ERRa transactivation
Sequence of Steroid hormone receptor ERR1 (Homo sapiens) (P11474 whole entry, looked up, the tested form may be a part): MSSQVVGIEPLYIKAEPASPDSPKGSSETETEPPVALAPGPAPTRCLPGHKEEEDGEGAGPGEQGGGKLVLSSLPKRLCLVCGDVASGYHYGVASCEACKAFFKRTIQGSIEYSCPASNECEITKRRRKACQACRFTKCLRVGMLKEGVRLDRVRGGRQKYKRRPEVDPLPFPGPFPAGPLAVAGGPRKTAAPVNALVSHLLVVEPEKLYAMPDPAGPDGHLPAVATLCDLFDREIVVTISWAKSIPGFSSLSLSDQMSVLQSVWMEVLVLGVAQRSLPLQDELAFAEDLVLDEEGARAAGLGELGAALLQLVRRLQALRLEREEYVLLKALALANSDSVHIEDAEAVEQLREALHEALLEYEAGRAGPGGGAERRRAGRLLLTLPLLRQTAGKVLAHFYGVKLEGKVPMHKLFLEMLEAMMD
In short: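 Transfected HepG2, 24 h dosing, ERRa-Gal4 chimera driving GAL4-UAS reporter. Readout: reporter mRNA via RT-PCR plus capillary electrophoresis (fluorescence). Positive direction vs DMSO control.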

[6] = biological target: X-box-binding protein 1 (Homo sapiens) (UniProt P17861); assay: ATG_Xbp1_CIS: Attagene CIS-FACTORIAL HepG2 Assay for human X-box Binding Protein 1 (XBP1) (AID 2282972); settings: HepG2 XBP1 cis-element reporter, Attagene multiplex; actives raise or lower the signal
Sequence of X-box-binding protein 1 (Homo sapiens) (P17861 whole entry, looked up): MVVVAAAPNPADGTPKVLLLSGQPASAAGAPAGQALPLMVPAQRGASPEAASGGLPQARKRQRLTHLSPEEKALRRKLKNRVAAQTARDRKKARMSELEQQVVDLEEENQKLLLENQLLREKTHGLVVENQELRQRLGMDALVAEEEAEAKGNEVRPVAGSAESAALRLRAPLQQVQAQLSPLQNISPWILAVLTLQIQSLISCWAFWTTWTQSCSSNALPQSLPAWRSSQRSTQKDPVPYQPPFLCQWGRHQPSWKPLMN
In short: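 After a 24-hour chemical exposure of HepG2 cells carrying cis-regulated reporters, reporter mRNA levels are assessed. Quantification uses RT-PCR, 6-FAM labelling and capillary electrophoresis. Gain- or loss-of-signal is fitted against DMSO.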

[7] = ATG_M_19_TRANS: Attagene TRANS-FACTORIAL HepG2 Assay for M19 Transcription Factor (Internal Marker) (AID 2282974; active means hit-call score of the fitted dose curve at least 0.9, where 1 is the maximum); settings: HepG2 Attagene TRANS-FACTORIAL M19 internal marker reporter
In short: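 Cells: human HepG2, transiently transfected with multiplexed reporter transcription units. Exposure: 24 h. Detection: RT-PCR of reporter mRNA with capillary electrophoresis. Analysis: gain-of-signal vs DMSO.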

[8] = ATG_GAL4_TRANS: Attagene TRANS-FACTORIAL HepG2 Assay for GAL4 (Internal Marker) (AID 2282976; active means hit-call score of the fitted dose curve at least 0.9, where 1 is the maximum); settings: HepG2 Attagene TRANS GAL4 internal marker reporter
In short: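 RT-PCR/capillary electrophoresis readout of reporter mRNA. HepG2, transient MRTU transfection (GAL4-UAS reporters), 24 h compound exposure. Background-control endpoint, positive direction vs DMSO baseline.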

[9] = biological target: Estrogen-related receptor gamma (Homo sapiens) (UniProt P62508); assay: ATG_ERRg_TRANS: Attagene TRANS-FACTORIAL HepG2 Assay for human Estrogen-Related Receptor gamma (ERRg) (AID 2282977; active means hit-call score of the fitted dose curve at least 0.9, where 1 is the maximum;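 further: hits increase reporter signal over DMSO so potencies reflect activators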); settings: HepG2 Attagene TRANS reporter, ERRg transactivation
Sequence of Estrogen-related receptor gamma (Homo sapiens) (P62508 whole entry, looked up, the tested form may be a part): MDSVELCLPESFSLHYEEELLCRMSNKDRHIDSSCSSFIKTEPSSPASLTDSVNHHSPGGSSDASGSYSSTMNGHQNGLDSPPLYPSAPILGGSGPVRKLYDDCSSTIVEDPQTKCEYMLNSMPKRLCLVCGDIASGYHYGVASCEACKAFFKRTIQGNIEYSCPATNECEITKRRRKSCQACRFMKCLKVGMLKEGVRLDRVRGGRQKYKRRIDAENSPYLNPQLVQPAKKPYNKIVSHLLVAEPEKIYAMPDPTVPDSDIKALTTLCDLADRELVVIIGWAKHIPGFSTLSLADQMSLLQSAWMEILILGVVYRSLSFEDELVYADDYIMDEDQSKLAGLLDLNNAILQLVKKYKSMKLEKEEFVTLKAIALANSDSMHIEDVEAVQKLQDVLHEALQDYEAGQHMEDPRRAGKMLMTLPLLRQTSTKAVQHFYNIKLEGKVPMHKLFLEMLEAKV
In short: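 Transfect HepG2 with multiple GAL4-UAS reporter transcription units; dose chemicals 24 h; isolate RNA, reverse-transcribe with oligo(dT), PCR-amplify, label with 6-FAM, digest with HpaI; size fragments by capillary electrophoresis. DMSO serves as negative control.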

[10] = biological target: Estrogen receptor (Homo sapiens) (UniProt P03372); assay: ATG_ERa_TRANS: Attagene TRANS-FACTORIAL HepG2 Assay for human Estrogen Receptor alpha (ERa) (AID 2282970; active means hit-call score of the fitted dose curve at least 0.9, where 1 is the maximum); settings: HepG2 Attagene TRANS ERa GAL4 reporter, mRNA
Sequence of Estrogen receptor (Homo sapiens) (P03372 whole entry, looked up, the tested form may be a part): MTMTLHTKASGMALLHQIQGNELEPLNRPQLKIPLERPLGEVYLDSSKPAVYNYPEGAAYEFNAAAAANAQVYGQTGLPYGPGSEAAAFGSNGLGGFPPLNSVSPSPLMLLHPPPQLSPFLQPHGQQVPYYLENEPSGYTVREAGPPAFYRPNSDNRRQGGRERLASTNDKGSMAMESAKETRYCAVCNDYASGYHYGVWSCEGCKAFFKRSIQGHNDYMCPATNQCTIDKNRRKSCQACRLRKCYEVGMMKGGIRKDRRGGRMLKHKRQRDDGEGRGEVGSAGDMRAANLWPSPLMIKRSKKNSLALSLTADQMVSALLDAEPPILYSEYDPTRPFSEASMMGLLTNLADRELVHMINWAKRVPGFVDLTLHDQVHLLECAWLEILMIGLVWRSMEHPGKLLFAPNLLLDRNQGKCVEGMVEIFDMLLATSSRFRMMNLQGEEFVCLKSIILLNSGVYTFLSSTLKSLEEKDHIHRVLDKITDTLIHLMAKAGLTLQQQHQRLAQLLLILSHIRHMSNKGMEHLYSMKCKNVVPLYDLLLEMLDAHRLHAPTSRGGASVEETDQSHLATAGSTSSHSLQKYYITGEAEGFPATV
In short: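 After 24 h of compound treatment, RNA from HepG2 cells bearing transfected GAL4-UAS reporter constructs is converted to cDNA, amplified and fluorescently labelled. Capillary electrophoresis resolves the ERa-linked reporter; DMSO serves as negative control.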

Measured: AC50

CNCc1ccc(NC(=O)c2c[nH]c3c2C(=O)CCC3)cc1
not listed: [10]
inactive: all other assays above

CCc1cc(SCc2sc(-c3ccc(C(F)(F)F)cc3)nc2CN2CCN(c3ccc(OC)cc3)CC2)ccc1OCC(=O)O
inactive: [1] | [2] | [4] | [9]
active: [3] 16.5 µM | [6] 8.03 µM

O=C(NS(=O)(=O)/C=C/c1ccccc1)c1ccc(F)cc1Cl
not listed: [3] | [5] | [8]
inactive: all other assays above

Nc1ccc(Nc2ccccc2)cc1
active: [10] 24.5 µM
inactive: [1] | [2] | [6] | [7]

Cn1c(=O)c2c(ncn2C)n(C)c1=O
inactive: [1] | [2] | [4] | [6] | [7] | [9]

CC(C)CC(C)(O)C#CC(C)(O)CC(C)C (stereo not drawn)
inactive: [1] | [2] | [3] | [6] | [7]

CCCCC(CC)COC(=O)c1ccc(C(=O)OCC(CC)CCCC)cc1 (stereo not drawn)
inactive: [1] | [2] | [5] | [6] | [8]

CCCCC(CC)COC(=O)CCCCCCCCC(=O)OCC(CC)CCCC (stereo not drawn)
inactive: [1] | [2] | [3] | [6] | [7]

NC(=O)NO
inactive: [1] | [2] | [3] | [6] | [8]

CC(C)=CCCC(C)CCO (stereo not drawn)
active: [10] 34 µM
inactive: [1] | [2] | [6] | [7]

CCOc1cccc(-n2cc(C(=O)N3CCN(c4cc(C(=O)O)c5ccccc5c4)CC3)nc2-c2ccc(C)cc2)c1
active: [2] 151 µM | [3] 27.2 µM
inactive: [1] | [6] | [7] | [8]

O=C1CCCCCN1
inactive: [1] | [2] | [3] | [6] | [9]

Fc1ccccc1[C@@H](F)COC1CCC(Nc2ncnc3[nH]ncc23)CC1 (stereo partly drawn)
inactive: [1] | [2] | [6] | [7]
active: [3] 26 µM

O=C(O)c1cc(N=Nc2ccc(S(=O)(=O)Nc3ccccn3)cc2)ccc1O
inactive: [1] | [2] | [3] | [6] | [7] | [8]

C1N2CN3CN1CN(C2)C3
inactive: [1] | [2] | [3] | [6] | [7] | [8]

Cn1cnc([N+](=O)[O-])c1Sc1ncnc2nc[nH]c12
active: [10] 46.1 µM
inactive: [1] | [2] | [4] | [6]

On1ccccc1=S
inactive: [1] | [2] | [3] | [6] | [9]

CC1=CC(=O)CC(C)(C)C1
inactive: [1] | [2] | [3] | [6] | [7]

CC(C)CCCCCCOC(=O)c1ccc(C(=O)OCCCCCCC(C)C)c(C(=O)OCCCCCCC(C)C)c1
inactive: [1] | [2] | [3] | [6] | [8]

CC(C)=CCC/C(C)=C\CO
inactive: [1] | [2] | [3] | [6] | [7]

COCCOCCOCCOC
inactive: [1] | [2] | [3] | [6] | [7] | [8]

Oc1ccc2c(c1)-c1ccccc1C2
inactive: [1] | [2] | [8]
active: [3] 28.8 µM | [6] 57.7 µM

CC(C)c1cccc(C(C)C)c1N1C(=O)c2ccc(O)cc2C1=O
active: [3] 33.9 µM | [6] 100 µM
inactive: [1] | [2] | [7]

CC(=O)OC[C@H]1O[C@@](COC(C)=O)(O[C@H]2O[C@H](COC(C)=O)[C@@H](OC(C)=O)[C@H](OC(C)=O)[C@H]2OC(C)=O)[C@@H](OC(C)=O)[C@@H]1OC(C)=O
inactive: [1] | [2] | [3] | [6] | [8]

O=C1CCC(N2C(=O)c3ccccc3C2=O)C(=O)N1 (stereo not drawn)
inactive: [1] | [2] | [6] | [8]

CNS(=O)(=O)c1cc(C(=O)N2CCC(CCN3C4CCC3CC(n3c(C)nc5ccccc53)C4)(c3cccc(F)c3)CC2)c(Cl)cc1F (stereo not drawn)
active: [3] 5.14 µM
inactive: [1] | [2] | [6] | [7] | [8]

CCN(C(=O)c1cc(C)cc(OC[C@H](C)Nc2ccncc2)c1)C(C)C
inactive: [1] | [2] | [4] | [6]

Cc1[nH]cnc1C[C@H]1CCc2c(C)c3ccccc3n2C1=O
inactive: [2] | [9]
active: [1] 40.8 µM | [3] 29.7 µM | [6] 20.4 µM

CC(=O)OCCC(C)C
inactive: [1] | [2] | [5] | [6] | [8]

CCOCCOCCOCCO
inactive: [1] | [2] | [3] | [6] | [7] | [8]

O=C(O)c1cccc(N(Cc2cccnc2)c2ccc(OC(F)F)c(OC(F)F)c2)c1
inactive: [1] | [2] | [3] | [6] | [8] | [9]

CC(O)CN(CCN(CC(C)O)CC(C)O)CC(C)O (stereo not drawn)
inactive: [1] | [2] | [3] | [6] | [7]
